Sa helicase inh = inhibitors of S. aureus replicative helicase, primary screen, biochemical, fluorescence unwinding readout | replicative DNA helicase (DnaC/DnaB), Staphylococcus aureus | purified S. aureus helicase, fluorescence unwinding assay | inhibition, % (test concentration not listed) | 120,000 compounds, 0.05% hits; in the data active means inhibition above about 25%, passing the limit was not always enough;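 further: 0% = mean of negative control wells and 100% = mean of positive control wells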
Sa growth 42C = S. aureus growth inhibition at 42 and 30 °C, primary screen, LtaS inhibitor project, RN4220, two temperatures; relative growth, % (no concentration beside the values); 170,000 compounds, 0.53% hits; AID 720641, 2013; OD600, 20 h, 42 °C; active compounds read low;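 active means relative growth at most 50% at the other temperature and 20+ points below 30 °C, or under 10% at both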
The depositor's hits bear a star. The entries come from a sample that favours hits as a whole.

Cc1nccn1CC(=O)N1c2ccccc2Sc2ccccc21 was read as Sa helicase inh 6 and Sa growth 42C -0.3*.
Screening CCc1c(C)sc2c1CCN(Cc1ccccc1C#N)C2c1ccccc1 (stereo unspecified) returned Sa growth 42C 98.
`CCOC(=O)c1ccc(Nc2nc3nonc3nc2Nc2cccc(C)c2C)cc1` gave Sa growth 42C -1.0*.
`O=S(=O)(CCSc1ncccn1)c1ccc(F)cc1` gave Sa growth 42C 93.
For Cc1ccc(N2C(=O)CC(N3CCC(NS(=O)(=O)c4ccccc4)CC3)C2=O)cc1 (stereo unspecified) the results were Sa helicase inh -24 and Sa growth 42C 93.
`c1ccc2c(c1)N1CCN2CC1` gave Sa helicase inh -9 and Sa growth 42C 94.
For Cc1nc2c(C(=O)NCc3ccccc3)cnn2c(C)c1Cc1ccc(F)cc1 the results were Sa growth 42C 94.
For CCN(Cc1ccccc1)S(=O)(=O)c1ccc(C(=O)Nc2nnc(COC)o2)cc1 the results were Sa helicase inh -1 and Sa growth 42C 5.7*.
NC1CCN(c2nc3c(cc2F)c(=O)c(C(=O)O)cn3-c2ccc(F)cc2F)C1 (stereo unspecified) was read as Sa growth 42C -1.0*.
Screening Cc1ccc(NC(=O)CSc2nc(C)cc(C)c2C#N)cc1 returned Sa helicase inh 1 and Sa growth 42C 93.
`CCC(C(=O)OC(C)C)n1cnc2sc3c(c2c1=O)CCC(C)C3` (stereo unspecified) gave Sa helicase inh 5 and Sa growth 42C 34*.
For Cc1ccc(Cn2c(C)c3cnn(CC(=O)N4CCCCCC4)c(=O)c3c2C)cc1 the results were Sa helicase inh 28 and Sa growth 42C 95.
`Cc1nc2c(C(=O)NCc3ccccc3)c[nH]n2c(=O)c1Cc1ccccc1Cl` gave Sa growth 42C 0.7*.
For CC(C)CN(CC(C)C)S(=O)(=O)c1ccc(C(=O)Nc2nnc(-c3ccccn3)o2)cc1 the results were Sa helicase inh 4 and Sa growth 42C 83.
For O=C1N=C2SC=CN2C(=O)/C1=C\c1ccccc1 the results were Sa helicase inh -6 and Sa growth 42C 81.
O=P1(N2CCN(c3ccc(F)c(Cl)c3)CC2)COc2ccccc2OC1 was read as Sa helicase inh 18 and Sa growth 42C 94.
For O=C(CC(=O)c1ccccc1O)c1ccc(Cl)cc1 the results were Sa helicase inh -2 and Sa growth 42C 1.1*.
Screening Cc1cc(Nc2ncc(Cl)cc2Cl)n[nH]1 returned Sa helicase inh 2 and Sa growth 42C 2.2*.
`CC(C)c1ccc(NC(=S)Nc2cccc(C(F)(F)F)c2)cc1` gave Sa growth 42C -2.1*.
Screening Cc1ccccc1NC(=O)c1cc(C)n(Cc2cccs2)c1C returned Sa helicase inh -18 and Sa growth 42C 106.
Screening O=C1N(Cc2ccccc2)c2cccc3cccc(c23)N1Cc1ccccc1 returned Sa helicase inh -1 and Sa growth 42C 113.
For CCOc1ccc(NC23SCC(=O)C2CCc2ccccc23)cc1 (stereo unspecified) the results were Sa growth 42C 2.0*.
`CCOC(=O)c1ccc(-n2c(C)cc(C=C3C(=O)NC(=S)NC3=O)c2C)cc1` gave Sa helicase inh 18 and Sa growth 42C 101.
`CC(C)OC(=O)CSC1=C(C#N)C(c2ccccc2Cl)CC(=O)N1` (stereo unspecified) gave Sa helicase inh -20 and Sa growth 42C 83.
`COC(=O)C(CC(C)C)NC(=O)c1ccco1` (stereo unspecified) gave Sa helicase inh -11 and Sa growth 42C 99.
Screening CC(CCc1ccccc1)NCc1c(C(=O)O)n(C)c2ccccc12 (stereo unspecified) returned Sa helicase inh 16 and Sa growth 42C 106.
For CCN(CC)CC(O)COc1ccc(OC)cc1 (stereo unspecified) the results were Sa helicase inh 0.
For O=C(Nc1cccc(Cl)c1)c1c(NC(=O)C(F)(F)F)sc2c1CCCC2 the results were Sa growth 42C -1.2*.
Screening O=C(Cn1cc2c(n1)CCCC2)Nc1ccc(Cl)cc1 returned Sa helicase inh 7 and Sa growth 42C 84.
`CCCCCCCCCCCCCCCC(=O)O[C@@H]1[C@@H](O)[C@@H](O)[C@@H](C(NC(=O)[C@@H]2C[C@@H](CCC)CN2C)C(C)Cl)O[C@@H]1SC` (stereo partly specified) gave Sa growth 42C 93.
For Cc1nc2c(C(=O)NCCc3ccccc3)c[nH]n2c(=O)c1Cc1ccc(F)cc1Cl the results were Sa growth 42C -0.2*.
O=C(Oc1cccnc1)c1c(F)cccc1F was read as Sa growth 42C 81.
For Cc1n[nH]c(C)c1CCC(=O)O the results were Sa helicase inh 5 and Sa growth 42C 108.
`Cc1nc(SCC(=O)NCc2cccs2)n(C2CCCCC2)c1C` gave Sa helicase inh 8 and Sa growth 42C 107.
Screening Cc1ccc(/C=N/c2sc(C)c(C)c2C#N)s1 returned Sa helicase inh 2.
Screening O=C(NC1CCN(Cc2ccccc2)CC1)c1cccc(N2CCCS2(=O)=O)c1 returned Sa helicase inh 4 and Sa growth 42C 105.
For COc1ccc(/C=N/C2=NNC(c3ccccc3)=CS2)cc1 the results were Sa helicase inh 0 and Sa growth 42C 99.
`N[C@@H](C(=O)N[C@@H]1C(=O)N2C(C(=O)O)=C(Cl)CS[C@H]12)c1ccccc1` gave Sa growth 42C -0.9*.
Screening Cc1cc(C)nc(NS(=O)(=O)c2ccc(NS(=O)(=O)CC34CCC(CC3=O)C4(C)C)cc2)n1 (stereo unspecified) returned Sa helicase inh -13 and Sa growth 42C 111.
Screening O=C(Nc1ccc2ccccc2c1)c1ccco1 returned Sa growth 42C 98.
For NC(=O)COc1ccc(/C=C2/NC(=O)NC2=O)cc1 the results were Sa helicase inh 25 and Sa growth 42C 92.
Screening Cc1nc2c(C(=O)NCCc3ccccc3)c[nH]n2c(=O)c1Cc1ccccc1F returned Sa growth 42C 0.7*.
Screening Cn1cnc2cc(NCc3ccccc3Cl)ccc21 returned Sa helicase inh 7 and Sa growth 42C 97.
`Cc1nc(-c2cccc(NC(=O)/C=C\C(=O)O)c2)cs1` gave Sa helicase inh 6.
`CC(=O)[C@]1(O)Cc2c(O)c3c(c(O)c2[C@@H](O[C@H]2C[C@H](N)[C@H](O)[C@H](C)O2)C1)C(=O)c1ccccc1C3=O` gave Sa growth 42C 0.4*.
`COc1cc(NC(=O)C2CC3C=CC2C3)cc(OC)c1OC` (stereo unspecified) gave Sa helicase inh -4 and Sa growth 42C 102.
Screening C=C(NC(=O)C(=C)NC(=O)c1csc(C2=NC3c4csc(n4)C4NC(=O)c5csc(n5)C(C(C)(O)C(C)O)NC(=O)C5CSC(=N5)C(=CC)NC(=O)C(C(C)O)NC(=O)c5csc(n5)C3(CC2)NC(=O)C(C)NC(=O)C(=C)NC(=O)C(C)NC(=O)C(C(C)CC)NC2C=Cc3c(C(C)O)cc(nc3C2O)C(=O)OC4C)n1)C(N)=O (stereo unspecified) returned Sa growth 42C -1.0*.
Screening COc1cccc(Cn2nnc3c(=O)[nH]c(C4CCCN(C(=O)c5ccc(C)cc5)C4)nc32)c1 (stereo unspecified) returned Sa growth 42C 79.
`O=C1OCCN1/N=C/c1ccc([N+](=O)[O-])o1` gave Sa growth 42C -0.9*.
Screening CC(=O)/C=C(\O)c1ccc(Cl)cc1 returned Sa helicase inh 12 and Sa growth 42C 84.
For CCCn1cnc2cc(NCc3ccccc3O)ccc21 the results were Sa helicase inh 0 and Sa growth 42C 98.
For COc1ccc2c(c1)sc(=NC(=O)CSC(C)=O)n2C the results were Sa helicase inh -19.
